Hits are enriched below; roughly 0.83% of the tested compounds scored in any of these assays.
OTUD3 block – inhibitors of human OTUD3 deubiquitinase; OTU domain-containing protein 3 (Homo sapiens), Q5T2D3; purified OTUD3, Ub-rhodamine fluorescence, 2 h; inhibition, % at 25 µM; actives 0.7% (n = 47,000); AID 1645858, 2021
USP7 block – inhibitors of human USP7 deubiquitinase; actives 0.3% (n = 47,000); inhibition, % at 20 µM; AID 1645854, 2021; purified USP7, Ub-rhodamine cleavage fluorescence
UCHL1 inh – inhibitors of human UCHL1 deubiquitinase; Ubiquitin carboxyl-terminal hydrolase isozyme L1 (Homo sapiens), P09936; purified UCHL1, Ub-rhodamine cleavage fluorescence; inhibition, % at 20 µM; actives 0.2% (n = 47,000); AID 1645859, 2021
Target sequence (P09936 whole entry, looked up): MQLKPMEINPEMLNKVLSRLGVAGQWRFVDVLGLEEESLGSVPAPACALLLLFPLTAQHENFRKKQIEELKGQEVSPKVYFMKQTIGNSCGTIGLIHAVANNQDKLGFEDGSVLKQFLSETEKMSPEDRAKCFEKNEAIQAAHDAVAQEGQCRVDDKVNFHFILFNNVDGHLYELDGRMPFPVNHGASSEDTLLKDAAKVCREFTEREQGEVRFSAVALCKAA
Each line names hits and unclear results; the compound was inactive in the other large screens. Rule as the data show it: active = inhibition above about 30%; inactive = the rest.

Cc1cc(C)nc(SCC(=O)N(Cc2ccco2)C2(C(=O)Nc3c(C)cccc3C)CCCCC2)n1	OTUD3 block 56.8
COc1ccccc1CNC(=O)C1CC(=O)N(c2ccc3oc(C)nc3c2)C1 (stereo not drawn)	none
Cc1ccc(C(=O)NCCC(c2ccccc2)c2ccccc2)o1	none
CC(=O)N1CCc2cc(S(=O)(=O)NC(Cc3ccccc3)C(=O)NCc3ccc4c(c3)OCO4)ccc21 (stereo not drawn)	none
COc1cccc(CCNC(=O)c2ccc(N3C(=O)C(C)(C)CS3(=O)=O)cc2)c1	none
O=C(COc1nsnc1N1CCOCC1)Nc1ccccc1F	OTUD3 block 81.4
N#Cc1ccccc1Cn1c(=O)n(CCCCC(=O)NCCc2ccccc2)c(=O)c2ccccc21	OTUD3 block 36
O=C(COc1ccc(F)cc1)N1CCCCC1CCN1CCCC1 (stereo not drawn)	none
Cc1cc(NC(=O)Cn2c(=O)n(CCc3ccccc3)c(=O)c3ccccc32)n[nH]1	none
O=C1c2c(O)c(Cl)cc3c2[C@@]2(Oc4ccc(O)c5c4[C@]3(O2)[C@@H]2O[C@@H]2C5=O)[C@@H]2O[C@H]12	OTUD3 block 88.7, USP7 block 82.0, UCHL1 inh 84.0
O=[N+]([O-])c1ccc(C(O)CN2CCN(Cc3ccccc3)CC2)cc1 (stereo not drawn)	UCHL1 inh 79.1
CC(OC(=O)c1c2c(nc3ccccc13)CCCCC2)C(=O)Nc1ccc2ccccc2c1 (stereo not drawn)	OTUD3 block 42.8
COc1ccc(OCc2nn3c(-c4ccccc4Cl)nnc3s2)cc1	none
CCOc1ccc(C2/C(=C(\O)c3ccccc3)C(=O)C(=O)N2c2nc3ccc(F)cc3s2)cc1 (stereo not drawn)	USP7 block 72.0
O=C(NCc1ccc2c(c1)OCO2)c1ccsc1	none
O=C(Cn1c(=O)n(CCCC(=O)N2CC=C(c3ccccc3)CC2)c(=O)c2ccccc21)NCCC1=CCCCC1	OTUD3 block 37
Oc1ccc2c3c1[C@@H](O)C1OC1[C@]31Oc3cccc4c3[C@](C=C[C@@H]4O)(O2)O1 (stereo partly drawn)	none
Cc1cc(=O)[nH]c(C2CN(Cc3ccnn3C(C)C)CCO2)n1 (stereo not drawn)	none
Cc1cc(NC(=O)[C@H](Cc2ccccc2)NC(=O)c2cccc(F)c2)no1	none
O=C(NCc1cccnc1)[C@@H]1CC[C@@H]2[C@@H](CCN2Cc2ccco2)O1	none
CC(C)=CCC[C@](C)(O)[C@H]1CC[C@]2(C)[C@@H]1CC[C@@H]1[C@@]3(C)CC[C@H](O)C(C)(C)[C@@H]3CC[C@]12C	none
COC(=O)Nc1cccn(Cc2c(Cl)cccc2Cl)c1=O	OTUD3 block 81
CCn1cc(NC(=O)CN2CCC3(CC=CCOC3)CC2)c(C)n1	OTUD3 block 46
Cn1c2ccccc2c(=O)c2c(=O)n(-c3cccc(Cl)c3)c(-c3cccs3)nc21	USP7 block 66
COc1ccccc1NC(=O)C1=C(C)Nc2nnnn2C1c1ccc(C)o1 (stereo not drawn)	none
O=C(Nc1ccc(-c2cn3ccccc3n2)cc1)C1C=C2C=C(Br)C=CC2OC1=O (stereo not drawn)	OTUD3 block 42.6
O=C(CCCCn1c(=O)c2ccccc2n(Cc2ccccc2F)c1=O)NCCc1ccccc1	none
Cn1cc(NC(=O)Nc2cccc3ccccc23)c2ccccc21	none
N#Cc1ccc(NC(=O)Nc2cccn(Cc3c(F)cccc3Cl)c2=O)cc1	none
O=C(NCc1ccc2c(c1)OCO2)c1cc2c(s1)CCC2	UCHL1 inh 38
O=C(Nc1ccc(-n2cccc2)cc1)c1cccc([N+](=O)[O-])c1	none
O=C(Nc1ncc(Cc2ccc(F)cc2)s1)C1Cc2ccccc2O1 (stereo not drawn)	none
COc1ccc(CN2CCCC23CCCN(C(=O)CCc2cccnc2)C3)cc1F (stereo not drawn)	OTUD3 block 44.4
c1ccc2c(N3CCCC3)nnc(-c3nc(C4CC4)no3)c2c1	none
Cc1ccc(NC(=O)Cc2nc(-c3cccnc3)n[nH]2)cc1C	none
CCc1nc2c(c(=O)c3ccccc3n2C)c(=O)n1-c1ccc(C)cc1	UCHL1 inh 33
O=C(COc1nsnc1N1CCOCC1)Nc1ccc(F)c(F)c1	none
Cc1cc(C(=O)NC2(O)C(=O)c3ccccc3C2=O)n(C)n1	UCHL1 inh 31
Cc1ccccc1C(CC(=O)Nc1ccc2c(c1)OCO2)n1cccc1 (stereo not drawn)	none
COc1ccc(NS(=O)(=O)c2cc(NC(=O)/C=C/c3ccco3)ccc2N2CCCC2)cc1	OTUD3 block 44
O=C(c1ccc(F)cc1)N1CCCN(c2cc(-c3ccccc3)[nH]n2)CC1	none
COc1ccc(C(=O)N2CCC3(CC2)OC(=O)Nc2ccccc23)cc1	none
COc1ccc(Cl)cc1NC(=O)c1cc(-c2ccccn2)n[nH]1	USP7 block 58
Cc1cccc(-n2nnc(-c3nc(-c4ccc(Cl)cc4)no3)c2N)c1	none
COc1ccc(-n2nc(C)c3sc(N4CCN(C(C)=O)CC4)nc32)cc1	none
O=C(CCCc1c[nH]c2ccccc12)Nc1ccc2c(c1)OCCO2	none
CCCCc1ccc(-c2cc(C(=O)NCCN3CCOCC3)c3cc(Br)ccc3n2)cc1	OTUD3 block 30
O=c1c2c(-c3ccccc3)csc2ncn1Cc1ccc2c(c1)OCO2	none
Cc1cccc(NC(=O)Nc2ccc(C)n(CC(=O)N3CCCCC3)c2=O)c1	none
Cc1c(OCC(=O)NCC(=O)N2CCC3(O)CCCCC3C2)ccc2c3c(c(=O)oc12)CCCC3 (stereo not drawn)	OTUD3 block 41
Cc1cc(OCCOCCN2CCN(C)CC2)cc(C)c1Cl	none
Cc1noc(C)c1COc1cccc(C(=O)Nc2cc(Cl)ccc2-n2cncn2)c1	none
COc1ccc(N(C)C(=O)c2cc3c(=O)n(C)c4ccccc4n3n2)cc1	none
O=C(CCc1cccnc1)N1CCCC2(CCCN2Cc2ccc(Cl)cc2)C1 (stereo not drawn)	none
Cc1noc2ncc(-c3nnc(C(C)(C)c4ccccc4)o3)cc12	none
CC(=O)Nc1cccc(C(=O)N(Cc2ccco2)C2(C(=O)Nc3c(C)cccc3C)CCCCC2)c1	none
COc1cc(OC)c(NC(=O)c2cc(-c3ccccn3)n[nH]2)cc1Cl	none
Cc1ccc(NC(=O)Nc2ccc(C)n(CC(=O)Nc3ccc(C)c(C)c3)c2=O)cc1	USP7 block 42.8
O=C(NCCN1CCOCC1)c1cc(-c2ccc(Br)cc2)nc2ccccc12	none
CCc1cc(=O)oc2c(C)c(OCC(=O)N3CCC4(O)CCCCC4C3)ccc12 (stereo not drawn)	none
Nc1c(-c2nc(-c3ccccc3Cl)no2)nnn1-c1ccc(Cl)cc1	USP7 block 56.4
CN1CCN(CCC(=O)Nc2cc(C(F)(F)F)ccc2Cl)CC1	none
Cc1nc(N2CCCCC2)cc(N2CCN(C(=O)c3ccccc3Cl)CC2)n1	none
CCC(C(=O)Nc1nnc2n1CCCS2)c1ccccc1 (stereo not drawn)	none
COc1cc(C2=NO[C@]3(C(=O)Nc4ccccc43)[C@H]2C(=O)c2ccc(C)cc2)ccc1OCC#N	none
Cn1cc(NC(=O)Nc2cccc(C(F)(F)F)c2)c2ccccc2c1=O	OTUD3 block 88
Cc1noc(-c2cccnc2-n2ncc(C(=O)NCc3ccccc3C)c2C)n1	none
CCn1c(=O)n(CC(=O)c2ccccc2)c2c(C(N)=O)nc(-c3ccc(C)o3)nc21	none
N#Cc1ccccc1NC(=O)c1cc2c(s1)-c1ccccc1S(=O)(=O)C2	OTUD3 block 56

Assay outcomes from PubChem.
